# ARNT TACC3 PPI – ARNT/TACC3 interaction disruption; Q9Y6A5; AlphaScreen His-ARNT PAS-B/GST-TACC3 binding, luminescence; TACC3 fragment carries E629A point mutation; inhibition, % at 9.99 µM; 390,000 compounds, 0.66% hits; AID 623870;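 active = mean inhibition of replicates at least 50% and at least half of replicates each reaching 50%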;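 also: 0% = complete ARNT plus TACC3 wells and 100% = ARNT alone without TACC3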
# Cardio protect – myocardial damage modulation in H9c2 cells; 360,000 compounds, 0.63% hits; protection from H2O2 cell death, % at 20 µM; H9c2 cardiomyocytes, H2O2 injury protection, ATPLite, 2 h;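 active = compounds giving at least 50% protection of heart cells from peroxide-induced death in the single-dose screen, raw or plate-pattern-corrected value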;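 also: 0% = DMSO wells with peroxide and 100% = DMSO wells without peroxide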
# Glyco luc inh – N-linked glycosylation inhibition. D54 ERlucT glycosylation luciferase reporter, 24 h; percent of 100 nM tunicamycin response. reporter increase, % at 12.5 µM. 360,000 compounds, 0.23% hits;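 active = mean luciferase reporter signal, scaled so untreated is 0 and the glycosylation-blocking control 100, at or above a set limit in every replicate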;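 also: luciferase carries N-glycosylation sites so blocking glycosylation raises the light; 0% = median of neutral control wells and 100% = median of 100 nM tunicamycin wells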
# aDG glyco act – alpha-DG glycosylation activation | activation, % at 10 µM | Pro5-aDG cells, alpha-DG glycosylation AlphaScreen (IIH6); 0% Pro5, 100% B10-LARGE cell signal | AID 624168 | 360,000 compounds, 0.22% hits;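 active = activation of at least 8% versus controls, or a plate z-score of at least 8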;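 also: Pro5 are CHO cells carrying HIG-tagged alpha-DG that lacks glycosylation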
# Vif inh – inhibitors of HIV Vif; HEK293T cells, Vif self-association by quenched fluorescence, imaging, 24 h; AID 602346; inhibition, % at 7.49 µM; 340,000 compounds, 0.35% hits; in the data active = inhibition above about 50%, passing the limit was not always enough
# ARNT Alpha ctr-1 – interferes with AlphaScreen signal, flagging false ARNT-TACC3 hits. AID 651705. shares compounds with ARNT TACC3 PPI. His-ARNT PASB-GST AlphaScreen artifact counter-screen, luminescence. 1,200 compounds, 50% hits. AC50, µM (top dose mostly 68 µM), for inactives: at the highest dose activity change, negative = signal decrease;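 active = every separate test run was called active for a drop in luminescence, with AC50 within twice the top valid dose, actives reach about 71 µM in these data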
# ARNT Alpha ctr-2 – counter-screen for ARNT-TACC3 inhibitors: AlphaScreen artifacts; shares compounds with ARNT TACC3 PPI; Dual-tagged His-ARNT PASB-GST AlphaScreen artifact counter-screen; AC50, µM; 45 compounds, 70% hits; AID 720564;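 active = luminescence drop, with half-maximal potency fitted within twice the sample's top valid dose, cut at about 70 µM in these data; inactive = the rest, including signal moving the wrong way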
# An asterisk follows results filed as active; i = inactive; · = no result given. Most compounds without a hit are left out; they make up all but 1.7% or so of the library.
SMILES,ARNT TACC3 PPI,Cardio protect,Glyco luc inh,aDG glyco act,Vif inh,others
O=C(N/N=C/c1c(O)n(CCC2=CCCCC2)c(=S)[nH]c1=O)c1ccccc1,27.1,65.9*,-0.4,-0.2,2.6,
Oc1ccc(C[C@H]2NCCc3cc(O)c(O)cc32)cc1O,5.6,56.8*,-2.5,0.2,27.1,
O=c1[nH]c(=S)n(Cc2ccco2)c(O)c1C=NCc1cccs1,·,4.6,-0.3,-0.3,11.6,
Cc1c(N=Cc2c(O)n(C)c(=O)[nH]c2=O)c(=O)n(-c2ccccc2)n1C,·,7.3,2.3,0.0,-0.7,
CC[C@H](C)/C=C(C)/C=C/C1=CC2=C(Cl)C(=O)[C@@](C)(OC(C)=O)C(=O)C2=CO1,0.5,-0.9,0.6,0.1,-1.5,
Clc1cccc(CNCCc2c[nH]c3ccccc23)c1,51.6*,-1.0,-3.6,0.3,9.0,ARNT Alpha ctr-1=-6.7%
Cc1cccc(-n2c(O)c(/C=N/NC(=O)c3ccncc3)c(=O)[nH]c2=O)c1,·,4.7,0.7,-0.2,1.2,
COC(=O)[C@H]1[C@H](CO)[C@H]2Cn3c(ccc(C4=CCCC4)c3=O)[C@@H]1N2Cc1ccccn1,3.3,·,·,·,·,
O=C(Nc1ccc(Cl)cc1)O/N=C(\c1ccccc1)c1ccccn1,50.2*,1.6,1.8,-0.2,28.8,ARNT Alpha ctr-1=-37.9%
Cc1ccc(NC(=S)NCCc2cnc[nH]2)cc1C,-0.8,-8.3,2.4,-0.2,3.8,
CCn1nc(-c2cccnc2)nc2c(=O)n(C)c(=O)nc1-2,·,·,·,·,·,ARNT Alpha ctr-2=i
C=CCn1c(O)c(/C=N/NC(=O)c2ccncc2)c(=O)[nH]c1=O,77.8*,1.6,-1.7,0.0,-6.3,
N#CC1(c2ccccc2)CCN(Cc2ccc(O)c3ncccc23)CC1,·,·,·,·,·,ARNT Alpha ctr-1=5.91µM*
O=[N+]([O-])c1ccc(N(CCO)CCO)c2c1no[n+]2[O-],·,-6.8,-3.0,-0.2,60.5*,
Cc1cc(C=C2C(=O)N(C)C(=O)N(C)C2=O)c(C)n1-c1ccccc1,-1.9,-5.5,0.2,-0.2,-4.8,
CC1Oc2cc3c(-c4c(O)cc(O)c5c(O)c6c(cc45)OC(C)C(C)C6=O)c(O)cc(O)c3c(O)c2C(=O)C1C (stereo not given),79.7*,-17.9,-11.9,0.3,-6.6,
CCCN1[C@@H]2c3ccc(-c4ccc(F)cc4)c(=O)n3C[C@H]1[C@H](CO)[C@H]2C(=O)OC,-4.8,·,·,·,·,
CC12CC[C@H]3[C@@H](CCC4(O)C[C@H](O)CCC34/C=N/NC(=O)c3ccccc3[N+](=O)[O-])C1(O)CCC2C1=CC(=O)OC1 (stereo not given in full),-6.8,5.3,29.6*,0.1,6.9,
COC(=O)[C@H]1[C@H](CO)[C@H]2Cn3c(cccc3=O)[C@@H]1N2CCc1ccccc1,-6.3,·,·,·,·,
COC(=O)[C@@H]1[C@@H](CO)[C@@H]2Cn3c(ccc(-c4ccc(F)cc4)c3=O)[C@H]1N2Cc1ccccc1,-7.0,·,·,·,·,
O=c1[nH]c(=O)n(Cc2ccco2)c(O)c1C=NCc1cccs1,-2.4,53.7*,0.0,-0.2,10.8,
CC1CN(c2ccc([N+](=O)[O-])c3cccnc23)CC(C)N1 (stereo not given),59.4*,30.3,4.9,-0.4,-9.2,ARNT Alpha ctr-1=-3.7%
CN1CCN(c2ccc(S(C)(=O)=O)cc2[N+](=O)[O-])CC1,-1.8,11.4,-0.1,-0.6,-6.6,
O=c1c2ccccc2nc(/C=C/c2ccc3c(c2)OCO3)n1-c1ccccc1,2.0,38.7,-0.6,-0.5,-13.4,
O=C(Cc1cccnc1)N1CCCCN2[C@H](CO)[C@@H](c3ccc(/C=C/c4ccccc4)cc3)[C@H]2C1,13.1,·,·,·,·,
O=C(N/N=C/c1c(O)n(CCC2=CCCCC2)c(=O)[nH]c1=O)c1ccccc1,50.6*,36.6,-0.5,-0.3,-3.6,ARNT Alpha ctr-1=-16.0%
CCN(CCCl)c1cc(CN(C)C)cc(NC(=O)c2ccc(C(=O)Nc3cc(CN(C)C)cc(N(CC)CCCl)c3)cc2)c1,53.8*,-14.7,-19.7,-0.5,5.4,ARNT Alpha ctr-1=4.28µM*
C[C@]12CC[C@H]3[C@@H](CCC4=CC(=O)CC[C@@H]43)[C@@H]1CC[C@@H]2O,0.6,7.1,-3.8,0.1,-5.7,
CN1C(=O)C(=Cc2sc(=O)n(-c3ccccc3)c2N(C)C)C(=O)N(C)C1=O,6.5,6.5,29.3*,0.0,11.4,
Oc1ccc(CN2CCC3CCCCC3C2)c2cccnc12 (stereo not given),·,·,·,·,·,ARNT Alpha ctr-1=3.29µM*

# Screening results deposited in PubChem by several laboratories.
